The values below come from PubChem BioAssay.

By inhibition is commonly meant the change of the read-out against control, counted positive when it falls.

SMILES strings stand for the structures. Where “and” joins values, the source holds several entries; their conditions need not be identical. Equal entries are not always repeated.

The nature of the first test: CRL2098 osteosarcoma cell growth inhibition, synergistic combos for chromothripsis tumors, BGB or cisplatin IC20 combos (AID 1671454).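 Further: cells exposed for 96 h before readout; 0% = vehicle DMSO and 100% = killing by high DMSO.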 Conditions: CRL2098 osteosarcoma cells, drug combinations, measured here: combination with BGB at IC20, at 0.5 µM, stronger effect = higher value.
With `CC(=O)OCC(CCn1cnc2cnc(N)nc21)COC(C)=O`, the inhibition was -9.88%.
`S=c1nc[nH]c2nc[nH]c12`: the inhibition is -5.16% and -41% and -65.5%.
In the case of `COc1c(N2CCNC(C)C2)c(F)cc2c(=O)c(C(=O)O)cn(C3CC3)c12` (centres undefined), the inhibition was -42.5% and -87.3%.
For `CC1COc2c(N3CCN(C)CC3)c(F)cc3c(=O)c(C(=O)O)cn1c23` (centres undefined), the inhibition is -84.4% and -20.4% and 15.5%.
As for `O=C1c2c(O)ccc(O)c2C(=O)c2c(NCCNCCO)ccc(NCCNCCO)c21`, the inhibition worked out at 20.4%.
In the case of `CS(=O)(=O)OCCCCOS(C)(=O)=O`, the inhibition was -29.9% and -15.7%.
The same measure, in the same setting: for `O=C(O)CCCc1ccccc1` the value was -54.3%.

Still in this test, the particulars now being: CRL2098 osteosarcoma cells, drug combinations, measured here: combination with cisplatin at IC20, at 0.5 µM, stronger effect = higher value.
As for `CC(=O)OCC(CCn1cnc2cnc(N)nc21)COC(C)=O`, the inhibition was -30.1%.
Consider `S=c1nc[nH]c2nc[nH]c12`, for which the inhibition was -32% and -63.9% and -65.9%.
As for `COc1c(N2CCNC(C)C2)c(F)cc2c(=O)c(C(=O)O)cn(C3CC3)c12` (centres undefined), the inhibition is -71.8% and 0.194%.
On to `CC1COc2c(N3CCN(C)CC3)c(F)cc3c(=O)c(C(=O)O)cn1c23` (centres undefined), for which the inhibition was -95.4% and 17.6% and 11.9%.
The same measure, in the same setting: for `O=C1c2c(O)ccc(O)c2C(=O)c2c(NCCNCCO)ccc(NCCNCCO)c21` the value was -13.9%; for `CS(=O)(=O)OCCCCOS(C)(=O)=O`, -107% and 11.7%; for `O=C(O)CCCc1ccccc1`, -68.3%.
